# A number with no mark means an inactive call. The rule behind the calls is not given here.
# Assay: compounds altering viability of human ES cells (AID 493140);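 note: cells exposed to compounds for four days before counting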
# Details: human embryonic stem cell survival screen; stronger effect = higher value
row,Compound,survival
1,CN1[C@@H]2CC[C@H]1CC(OC(=O)C(O)c1ccccc1)C2 (some centres undefined),24.7
2,COc1cccc2c1C(=O)c1c(O)c3c(c(O)c1C2=O)C[C@@](O)(C(=O)CO)C[C@@H]3O[C@H]1C[C@H](N)[C@H](O)[C@H](C)O1,0.167
3,Nc1[nH]c(=O)ncc1F,2.42
4,O=C(O)/C=C/c1ccc(Cn2ccnc2)cc1,12.1
5,COC(=O)C1=C(C)NC(C)=C(C(=O)OC(C)C)C1c1cccc2nonc12 (centres undefined),16.1
6,CCOC(=O)NNc1nncc2ccccc12,22
7,CC(C)(C)NC(=O)[C@H]1CC[C@H]2[C@@H]3CC[C@H]4NC(=O)C=C[C@]4(C)[C@H]3CC[C@]12C,7
8,CC1(C)O[C@@H]2C[C@H]3[C@@H]4C[C@H](F)C5=CC(=O)CC[C@]5(C)[C@H]4[C@@H](O)C[C@]3(C)[C@]2(C(=O)CO)O1,4.42
9,O=C(O)CCCC[C@@H]1SC[C@@H]2NC(=O)N[C@@H]21,18.6
10,CCCCN(CCCC)CCC(O)c1cc2c(Cl)cc(Cl)cc2c2cc(C(F)(F)F)ccc12 (centres undefined),1.5
11,C[C@H](N)[C@H](O)c1cccc(O)c1,28.4
12,CN1CCC(=C2c3ccccc3CCc3sccc32)CC1,5.08
13,Cc1cccc(C)c1NC(=O)C(C)N (centres undefined),11.7
14,Cc1c(Cl)cccc1Nc1ccccc1C(=O)O,17.2
15,O=C(CCCCC(=O)Nc1c(I)cc(I)c(C(=O)O)c1I)Nc1c(I)cc(I)c(C(=O)O)c1I,5.33
16,Cc1nccn1CC1CCc2c(c3ccccc3n2C)C1=O (centres undefined),36.2
17,CCOc1cc(CC(=O)N[C@@H](CC(C)C)c2ccccc2N2CCCCC2)ccc1C(=O)O,7.75
18,COc1cc(C)nc(-n2nc(C)cc2OC)n1,33.2
19,COc1ccc(C(=O)c2ccccc2O)c(O)c1,1.42
20,CCC1=C(C)CN(C(=O)NCCc2ccc(S(=O)(=O)NC(=O)NC3CCC(C)CC3)cc2)C1=O (centres undefined),5.08

row,Compound,survival
1,CCc1c(C)[nH]c2c1C(=O)C(CN1CCOCC1)CC2 (centres undefined),6.5
2,C#C[C@]1(O)CC[C@H]2[C@@H]3CCc4cc(OC)ccc4[C@H]3CC[C@@]21C,3.33
3,Cc1c(N(C)C)c(=O)n(-c2ccccc2)n1C,13.6
4,O=C(O)[C@@H]1[C@H]2C[C@H]3c4[nH]c5ccccc5c4CCN3C[C@@H]2CC[C@@H]1O,2.42
5,O=C1C(=O)c2ccccc2C(O)=C1C1CCC(c2ccc(Cl)cc2)CC1 (centres undefined),8.83
6,CCN1CCN(C(=O)N[C@@H](C(=O)N[C@@H]2C(=O)N3C(C(=O)O)=C(CSc4nnnn4C)CS[C@H]23)c2ccc(O)cc2)C(=O)C1=O,9.17
7,Cc1ncc([N+](=O)[O-])n1CC(O)CCl (centres undefined),23.5
8,CCCc1c(OCCCCc2nn[nH]n2)ccc(C(C)=O)c1O,110
9,CCCOc1ccc(C(=O)OCCN(CC)CC)cc1N,5.92
10,CCC(=O)O[C@]1(C(=O)SCF)[C@H](C)C[C@H]2[C@@H]3C[C@H](F)C4=CC(=O)C=C[C@]4(C)[C@@]3(F)[C@@H](O)C[C@@]21C,6.58
11,CC(C)N=C(N)/N=C(\N)Nc1ccc(Cl)cc1,3
12,COc1cc(N)c(Cl)cc1C(=O)NC1CCN(Cc2ccccc2)CC1,5.67
13,CC(C)(C(=O)c1cccnc1)c1cccnc1,5
14,C[C@]12CC[C@@H]3c4ccc(O)cc4CC[C@H]3[C@@H]1C[C@@H](O)[C@@H]2O,7.75
15,Cc1c(Nc2ncccc2C(=O)O)cccc1C(F)(F)F,3.67
16,Nc1ccc(O)c(C(=O)O)c1,4.33
17,CNNCc1ccc(C(=O)NC(C)C)cc1,6.5
18,COc1ncnc(NS(=O)(=O)c2ccc(N)cc2)c1OC,14.8
19,COc1ccc(CC2c3cc(OC)c(OC)cc3CC[N+]2(C)CCC(=O)OCCCCCOC(=O)CC[N+]2(C)CCc3cc(OC)c(OC)cc3C2Cc2ccc(OC)c(OC)c2)cc1OC (centres undefined),12.4

# — PubChem BioAssay
